# IP6K1 inh: Primary qHTS assay for small molecule inhibitors of Inositol hexaphosphate kinase 1 (IP6K1); IP6K1 kinase, ADP-Glo luminescence, 2 h; hits give low values; activity change, % (series mostly up to about 58 µM); hit rate 0.81% among 140,000; AID 1645851, 2021; in the data active = activity change below about -25%
# Target sequence (Q92551 whole entry, looked up): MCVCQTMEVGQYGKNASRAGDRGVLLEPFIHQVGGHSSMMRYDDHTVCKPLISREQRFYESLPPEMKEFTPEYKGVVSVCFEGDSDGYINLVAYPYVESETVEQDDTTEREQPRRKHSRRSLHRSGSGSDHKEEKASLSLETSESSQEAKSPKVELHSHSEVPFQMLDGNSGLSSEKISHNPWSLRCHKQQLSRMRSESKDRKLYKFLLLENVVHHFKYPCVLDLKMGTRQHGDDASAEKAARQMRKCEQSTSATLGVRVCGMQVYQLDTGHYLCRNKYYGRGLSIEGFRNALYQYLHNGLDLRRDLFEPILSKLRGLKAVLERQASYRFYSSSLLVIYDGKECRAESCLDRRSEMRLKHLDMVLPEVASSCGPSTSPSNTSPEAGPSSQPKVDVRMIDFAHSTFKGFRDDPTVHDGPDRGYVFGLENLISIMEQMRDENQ
#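 ADP-Glo luminescence measures ADP made by human IP6K1 during a 2 h RT reaction with ATP/IP6 (mix at 1.3 mM/130 uM); top library doses 57.5 and 19.1 uM final.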
# SNCA viab count: GF-AFC viability counterscreen for inhibitors of alpha-synuclein gene (SNCA) expression; HEK-293-SNCA-luc viability, GF-AFC fluorescence, 24 h; Potency, µM (top dose mostly 57.1 µM), without a hit: top-dose activity change, negative = cytotoxicity, usual class: cytotoxic; hit rate 0.12% among 150,000; AID 1671193, 2021;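 also: potency is read from the fitted curve at half-maximal effect; 0% = DMSO-treated cells and -100% = medium-only wells without cells; nearly all actives have a fitted effect of over 30% in size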
#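 HEK-293-SNCA-luc cells (1500/well) plated 24 h, then exposed 24 h to a dilution series; GF-AFC added 30 min at 37C, fluorescence 405/540 nm; normalised to medium-only and DMSO wells, Hill fit.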
# GPT2 inh: Primary qHTS assay for inhibitors of Glutamate pyruvate transaminase 2 (GPT2); Recombinant GPT2, coupled pyruvate oxidase/HRP Amplex Red fluorescence; Potency, µM (top dose mostly 57.7 µM), inactives show at the top dose activity change, negative = inhibition, actives largely listed as inhibitors; hit rate 0.25% among 100,000; also: potency is read from the fitted curve at half-maximal effect; nearly all actives have a fitted effect of over 60% in size
#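 GPT2 10ng/uL, a-KG 250uM, L-Ala 2mM, HEPES pH7.5 + 0.0001% Tween; 30 min RT. Then Amplex mix (PO/HRP/ThPP), 30 min RT dark, fluorescence. AOA 50uM used as positive control.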
# SNCA expr inhib: Primary qHTS assay for inhibitors of alpha-synuclein gene (SNCA) expression | AID 1671194, 2021 | hit rate 0.17% among 140,000 | Potency, µM (highest dose often 57.2 µM), for the others: top-dose activity change, negative = inhibition, usual class: inhibitors | HEK-293 SNCA-luciferase knock-in, luminescence, 24 h;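 also: potency is read from the fitted curve at half-maximal effect; plate controls were DMSO cells for no effect and cell-free wells for full effect; nearly all actives have a fitted effect of over 45% in size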
# An asterisk follows results filed as active; i = inactive; ? = inconclusive; · = no result given; ! = repeats disagree; [ ] = remark or other dose. Only some compounds are listed: those with a hit (about 1% of all), similar ones and a draw of the others. Unless noted, calls follow the shape of the dose curve; as a rule, active = well fitted curve in the direction sought with a large enough effect; inconclusive = small, poorly fitted or top-dose-only effect, or another doubt; inactive = no such curve, though single readings can be large; an effect the other way counts as inactive or inconclusive. Unless noted, % is scaled to controls: 0 for no effect and ±100 for the full control effect.
SMILES,IP6K1 inh,SNCA viab count,GPT2 inh,SNCA expr inhib
O=C(Cc1c[nH]c2ncc(-c3cccc(OC(F)(F)F)c3)cc12)NCc1cccnc1,-13,-16%[87.6 µM],?,-11%[87.6 µM]
COCCCNC(=O)c1cccc2c1CCN2C(=O)Nc1cccc(C)c1,-6,-6%,i,3.5µM*
COCCCNC(=O)C(C)(C)Oc1nn(Cc2cccc(Cl)c2)c2ccccc12,0,?,-7%[88.5 µM],32µM*
CC(=O)NCCc1nc2ccccc2n1CCCCOc1ccc(Cl)cc1,-7,-15%,·,?
COc1ccc(N2CCN(S(=O)(=O)CCNC(=O)Cc3ccc(-c4ccccc4)cc3)CC2)cc1,-27*,23%,·,30%
COc1ccc(Nc2ccnc(N3CCN(C(=O)c4ccc(OC)cc4)CC3)n2)cc1,0,-6%,-6%,5%
c1cc(-c2cnn3cc(-c4ccc(N5CCNCC5)cc4)cnc23)c2cccnc2c1,23,24µM*,i,·
Cc1ccc(CN2C(=O)C(=O)c3cc(Br)cc(C)c32)cc1,-9,?,·,22µM*
C[C@H](C(=O)NCCN1CCOCC1)C1CC[C@@]2(C)Cc3sc(-c4ccccc4)nc3[C@@H](C)[C@@H]2[C@H]1O (some centres not stated),-3,2%,2%,0.79µM*
CCn1c(=O)c2c(cc(C)n2C)n(CC(=O)Nc2ccccc2C)c1=O,13,-14%,i,-14%
Cc1ccc(NC(=O)c2ccc(N(Cc3ccccc3)S(C)(=O)=O)cc2)cc1,-8,2.8µM*,·,21%
Cc1nn(-c2ccccc2)c2c1C(C)N(C1CN(C(=O)Cc3cccc(Cl)c3)C1)C2=O (configuration not stated),7,·,·,·
CC(C)n1nc(-c2cc3cc(O)ccc3[nH]2)c2c(N)ncnc21,-3,?,8.9µM*,-55%[25.6 µM]
Cc1nn(-c2ccccc2)c2c1C(C1CC1)N(C1CCN([S+](C)(=O)[O-])C1)C2=O (configuration not stated),-7,·,·,·
NC[C@@](O)(c1ccc(Cl)cc1)c1ccc(-c2cn[nH]c2)cc1,-8,24µM*,-3%,·
O=C(NC1CC1)c1nc(-c2ccc(F)cc2)c2ccccn12,4,7%[87.6 µM],-2%[88.5 µM],3%[87.6 µM]
CN(C)C/C=C/C(=O)Nc1ccc(C(=O)Nc2cccc(Nc3ncc(Cl)c(-c4c[nH]c5ccccc45)n3)c2)cc1,-3,?,4%,0.17µM*
COc1ccc2c3c1C(C(N)=O)N(Cc1ccccc1)CC3=CC(C)(C)CO2 (configuration not stated),3,·,·,·
O=C(NCC(=O)N1CCC(c2ccccc2)CC1)c1cccc(-c2ccc(C(F)(F)F)cc2)c1,-4,-1%[12.5 µM],3%,-19%
CCS(=O)(=O)c1oc(-c2ccc(F)cc2)nc1S(=O)(=O)c1ccccc1,-8,7.9µM*,·,?
C=CCNC1=C2C[C@@H](C)C[C@H](OC)[C@@H](O)[C@@H](C)C=C(C)[C@H](OC(N)=O)[C@@H](OC)C=CC=C(C)C(=O)NC(=CC1=O)C2=O,·,-24%,3%,?
C[C@@H]1CC[C@@]2(OC1)O[C@H]1C[C@H]3[C@@H]4CC[C@H]5C[C@@H](O)CC[C@]5(C)[C@H]4CC(=O)[C@]3(C)[C@H]1[C@@H]2C,5,17%[2.51 µM],2.2µM*,-23%[2.29 µM]
O=C(CCl)Nc1cccc(NC2=NS(=O)(=O)c3ccccc32)c1,4,30µM*,i,·
O=c1cc(O)cc(/C=C/c2ccc(O)c(O)c2)o1,·,-6%,6.3µM*,-15%
O=C(/C=C/c1ccccc1)OC[C@H]1O[C@@H](OC(=O)c2cc(O)c(O)c(O)c2)[C@H](O)[C@@H](O)[C@@H]1O,-47*,-19%[23.9 µM],?,·
COc1ccccc1-c1ccc(CN2CCCCC2C(=O)NCc2ccc(F)cc2F)cc1 (configuration not stated),20,·,·,·
COc1ccc(C(=O)NC2CCCN(Cc3ccc(-c4cccc(OC)c4)cc3)C2)cc1 (configuration not stated),8,-27%,i,-6%
CN1CCN(c2ccc(-c3cccc(N)c3)nn2)CC1,-10,-5%,i,22µM*
COc1c/c(=C2\C=c3ccccc3=N2)[nH]/c1=C\c1[nH]c(C)cc1C,-12,4.7µM*,i,·
O=C(NCc1cccc(C(F)(F)F)c1)C1CCCN1Cc1ccc(-c2cncnc2)cc1 (configuration not stated),-2,-6%,i,-3%

# Source: PubChem BioAssay
